# PubChem BioAssay (Tox21)
# A number with no mark means an inactive call. Results filed as inconclusive are left out. Entries that show only a call come without a potency. Calls of active or inactive are those of the source. Unless noted, the call rests on the fitted dose curve.
# Key:
# [1] = Nuclear factor erythroid 2-related factor 2/antioxidant responsive element (Nrf2/ARE) small molecule agonists: qHTS cell viability counter screen in human keratinocytes (AID 1919968; active means well fitted cell-killing curve with a large enough effect in the repeat runs; further: nearly all actives have a fitted effect of over 55% in size)
# How it was run: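 Seed 1,500 KeratinoSens cells per well, then incubate 5 h at 37 C/5% CO2. Add compounds in DMSO and incubate 23 h. Add CellTiter-Fluor, wait 1 h and read fluorescence.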
# [2] = Nuclear factor erythroid 2-related factor 2/antioxidant responsive element (Nrf2/ARE) small molecule agonists: luciferase reporter gene qHTS assay in human keratinocytes (AID 1919969); further: nearly all actives have a fitted effect of over 35% in size
# [3] = target: Gonadotropin-releasing hormone receptor (Homo sapiens) (UniProt P30968); experiment: Human gonadotropin-releasing hormone receptor (GnRHR) small molecule agonists, calcium flux assay in GnRHR-HEK293 cells (AID 1920063); further: nearly all actives have a fitted effect of over 35% in size
# Sequence of Gonadotropin-releasing hormone receptor (Homo sapiens) (P30968 whole entry, looked up): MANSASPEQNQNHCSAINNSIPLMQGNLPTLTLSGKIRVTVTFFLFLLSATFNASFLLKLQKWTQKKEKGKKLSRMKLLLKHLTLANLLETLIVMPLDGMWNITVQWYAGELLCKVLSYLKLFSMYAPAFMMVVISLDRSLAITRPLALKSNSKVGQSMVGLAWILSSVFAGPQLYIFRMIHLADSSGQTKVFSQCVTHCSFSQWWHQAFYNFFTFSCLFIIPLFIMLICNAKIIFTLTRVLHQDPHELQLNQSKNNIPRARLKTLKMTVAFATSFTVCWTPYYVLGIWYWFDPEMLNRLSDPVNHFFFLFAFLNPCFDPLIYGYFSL
# How it was run: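 Cells: HEK293 stably expressing human GnRHR. Steps: overnight (18 h) culture, 1 h calcium dye loading at 37 C, compound addition, kinetic fluorescence read at 480/540 nm. Each compound tested at 15 concentrations in triplicate.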
# [4] = G protein-coupled receptor (GPCR) small molecule agonists, calcium flux assay: HEK293 wild type cell line counter screen (AID 1920065)
# How it was run: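 Counter-screen of the Tox21 10K library for non-specific calcium release: dye-loaded cells received compounds in DMSO and were monitored by kinetic fluorescence (480/540 nm, 3 min). Fifteen concentrations, run in triplicate.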
# [5] = p53 small molecule agonists, cell-based qHTS assay with human liver microsomes (AID 1963577);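 further: p53 response element beta-lactamase reporter cells with liver microsomes plus NADPH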
# How it was run: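 16 h, 37 C exposure of p53RE-bla cells to compounds with human liver microsomes and NADPH (0.5 mg/mL final each); detection via LiveBLAzer mixture, 2 h dark at room temperature.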
# [6] = p53 small molecule agonists, cell-based qHTS assay with rat liver microsomes (AID 1963578); further: potency means the concentration at half of the fitted maximal effect
# How it was run: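 With rat liver microsomes and NADPH present (0.5 mg/mL final each), p53RE-bla cells are treated with compound for 16 h at 37 C. LiveBLAzer detection mixture is then applied for 2 h at room temperature in the dark.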
# [7] = p53 small molecule agonists, cell-based qHTS assay with human liver microsomes: qHTS cell viability counter screen (AID 1963579); further: nearly all actives have a fitted effect of over 45% in size
# How it was run: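 In this multiplexed counter screen, the reporter plates were subsequently treated with CellTiter-Glo so that cell viability, reflected by luminescence, could be recorded for p53RE-bla cells dosed 16 h with compounds under microsomal activation (HLM and NADPH).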
# [8] = p53 small molecule agonists, cell-based qHTS assay with rat liver microsomes: qHTS cell viability counter screen (AID 1963580); further: nearly all actives have a fitted effect of over 45% in size
# How it was run: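 Intracellular ATP, by CellTiter-Glo luminescence, defines viability. HCT-116 p53RE-bla cells, 4,000 per well, were compound-treated in the presence of rat liver microsomes and NADPH for 16 h at 37 C.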
# [9] = p53 small molecule agonists, cell-based qHTS assay: qHTS cell viability counter screen (AID 1963581); further: nearly all actives have a fitted effect of over 45% in size
# How it was run: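 Cells: HCT-116 with p53 response element-driven beta-lactamase. Treatment: 16 h, 37 C, compounds in DMSO. Read: CellTiter-Glo luminescence after 30 min RT.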
# [10] = p53 small molecule agonists, cell-based qHTS assay (AID 1963582; active means well fitted activation curve with a large enough effect in the signal ratio in the repeat runs, not every such curve was filed as active; the % refers to the signal ratio)
# How it was run: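 Quantitative HTS in p53RE-bla cells: after a 5 h settling period, compounds delivered in DMSO were left on cells for 16 h at 37 C, and reporter induction was measured as fluorescence following 2 h substrate loading.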
# [11] = target: 5-hydroxytryptamine receptor 2A (Homo sapiens) (UniProt P28223); experiment: 5-hydroxytryptamine receptor 2A (HTR2A) small molecule antagonists, cell-based qHTS assay (AID 1963586); further: nearly all actives have a fitted effect of over 45% in size
# Sequence of 5-hydroxytryptamine receptor 2A (Homo sapiens) (P28223 whole entry, looked up): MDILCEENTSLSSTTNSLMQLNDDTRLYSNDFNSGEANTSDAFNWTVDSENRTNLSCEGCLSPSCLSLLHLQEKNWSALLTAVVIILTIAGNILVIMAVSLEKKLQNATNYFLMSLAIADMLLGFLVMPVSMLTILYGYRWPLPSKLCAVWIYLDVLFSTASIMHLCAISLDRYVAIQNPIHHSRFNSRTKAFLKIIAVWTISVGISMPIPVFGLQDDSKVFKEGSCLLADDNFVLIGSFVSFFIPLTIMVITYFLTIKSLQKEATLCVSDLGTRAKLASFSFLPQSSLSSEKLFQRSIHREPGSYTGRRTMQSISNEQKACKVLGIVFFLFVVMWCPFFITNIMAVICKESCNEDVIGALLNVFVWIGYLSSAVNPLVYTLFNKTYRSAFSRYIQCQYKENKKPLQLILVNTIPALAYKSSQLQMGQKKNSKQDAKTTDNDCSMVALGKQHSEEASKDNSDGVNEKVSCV
# How it was run: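 Antagonist-mode intracellular calcium assay: DOI (4 nM) added after 5 min compound pre-incubation at room temperature to dye-loaded HTR2A-CHO cells. Fluorescence followed for 3 min, sampled every second.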
# [12] = target: 5-hydroxytryptamine receptor 2A (Homo sapiens) (UniProt P28223); experiment: 5-hydroxytryptamine receptor 2A (HTR2A) small molecule agonists, cell-based qHTS assay (AID 1963587); further: nearly all actives have a fitted effect of over 30% in size
# How it was run: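 Kinetic calcium-flux fluorescence (2 min, 1 sec intervals) after compound addition in agonist mode. HTR2A-CHO cells were cultured 18 h, then dye-loaded 1 h at 37 C.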
# [13] = target: Muscarinic acetylcholine receptor M1 (Homo sapiens) (UniProt P11229); experiment: Cholinergic receptor muscarinic 1 (CHRM1) small molecule agonists, cell-based qHTS assay (AID 1963589); further: nearly all actives have a fitted effect of over 35% in size
# Sequence of Muscarinic acetylcholine receptor M1 (Homo sapiens) (P11229 whole entry, looked up): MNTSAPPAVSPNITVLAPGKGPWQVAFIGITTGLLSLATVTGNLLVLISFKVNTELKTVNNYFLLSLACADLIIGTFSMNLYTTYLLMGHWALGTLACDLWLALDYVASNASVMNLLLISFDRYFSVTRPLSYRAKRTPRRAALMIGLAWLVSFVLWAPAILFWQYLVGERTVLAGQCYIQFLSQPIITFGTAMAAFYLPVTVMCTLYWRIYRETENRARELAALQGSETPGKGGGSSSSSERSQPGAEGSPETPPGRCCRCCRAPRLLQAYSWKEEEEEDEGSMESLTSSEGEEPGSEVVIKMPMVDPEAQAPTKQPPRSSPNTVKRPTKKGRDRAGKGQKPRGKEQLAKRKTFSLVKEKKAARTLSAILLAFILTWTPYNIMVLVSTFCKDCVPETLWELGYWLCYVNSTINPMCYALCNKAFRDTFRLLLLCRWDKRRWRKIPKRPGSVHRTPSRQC
# How it was run: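 Agonist-mode qHTS in CHO cells stably carrying human muscarinic M1. Intracellular calcium is tracked by fluorescence every second after compound transfer; each compound runs at 15 concentrations in three independent runs.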
# [14] = cAMP Responsive Elements (CRE) small molecule agonists, cell-based qHTS assay (AID 1963590)
# How it was run: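 Agonist mode qHTS in CRE-bla HEK 293T cells: compounds dosed from DMSO for 3 h at 37 C/5% CO2, followed by LiveBLAzer B/G FRET substrate for 2 h at room temperature.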
# [15] = cAMP Responsive Elements (CRE) small molecule antagonists, cell-based qHTS assay (AID 1963591; active means well fitted inhibition curve with a large enough effect in the signal ratio in the repeat runs, not every such curve was filed as active; the % refers to the signal ratio)
# How it was run: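 Antagonist mode: test compounds are co-incubated with the adenylyl cyclase activator NKH477 (0.25 uM final) on CRE-bla HEK293T cells for 3 h at 37 °C, followed by LiveBLAzer substrate loading.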
# [16] = target: Beta-2 adrenergic receptor (Homo sapiens) (UniProt P07550); experiment: Adrenergic beta2 receptor (ADRB2) small molecule antagonists, cell-based qHTS assay (AID 1963592); further: nearly all actives have a fitted effect of over 50% in size; further: potency means the concentration at half of the fitted maximal effect
# Sequence of Beta-2 adrenergic receptor (Homo sapiens) (P07550 whole entry, looked up): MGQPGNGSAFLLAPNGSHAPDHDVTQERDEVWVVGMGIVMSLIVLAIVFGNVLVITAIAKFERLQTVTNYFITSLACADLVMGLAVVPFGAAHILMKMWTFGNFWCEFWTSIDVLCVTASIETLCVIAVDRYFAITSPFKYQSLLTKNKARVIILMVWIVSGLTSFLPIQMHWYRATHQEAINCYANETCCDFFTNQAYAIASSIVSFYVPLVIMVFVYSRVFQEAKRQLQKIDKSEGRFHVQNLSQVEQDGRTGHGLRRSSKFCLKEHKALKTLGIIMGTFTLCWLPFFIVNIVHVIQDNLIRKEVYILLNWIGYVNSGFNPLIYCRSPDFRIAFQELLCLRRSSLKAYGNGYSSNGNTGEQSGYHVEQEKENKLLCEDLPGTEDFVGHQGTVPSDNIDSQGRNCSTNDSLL
# How it was run: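 Cells (CHO, stable ADRB2 overexpression) incubated 18-20hr at 37C; compounds added from DMSO; agonist mix (1nM isoproterenol, 100uM IBMX, 25uM Ro-20-1724) added; 0.5hr RT; d2-cAMP and anti-cAMP-cryptate added; 1hr RT; 665/615 nm read.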
# [17] = target: D(2) dopamine receptor (Homo sapiens) (UniProt P14416); experiment: Dopamine D2 receptor (DRD2) small molecule agonists, cell-based qHTS assay (AID 1963594); further: nearly all actives have a fitted effect of over 35% in size
# Sequence of D(2) dopamine receptor (Homo sapiens) (P14416 whole entry, looked up): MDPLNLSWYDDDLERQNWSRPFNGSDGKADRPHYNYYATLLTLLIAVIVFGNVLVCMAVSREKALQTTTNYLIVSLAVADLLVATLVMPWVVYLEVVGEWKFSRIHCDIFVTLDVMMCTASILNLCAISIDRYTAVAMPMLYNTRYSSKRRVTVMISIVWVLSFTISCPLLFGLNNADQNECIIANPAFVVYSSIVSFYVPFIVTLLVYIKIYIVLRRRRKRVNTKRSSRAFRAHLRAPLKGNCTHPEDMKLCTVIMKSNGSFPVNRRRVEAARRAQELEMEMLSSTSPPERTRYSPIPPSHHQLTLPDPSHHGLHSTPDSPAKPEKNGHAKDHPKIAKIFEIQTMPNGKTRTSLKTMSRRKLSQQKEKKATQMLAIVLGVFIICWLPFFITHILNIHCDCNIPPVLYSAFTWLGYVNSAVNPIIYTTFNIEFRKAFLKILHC
# How it was run: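 cAMP accumulation in DRD2-HEK293 cells measured by HTRF after 1 h detection; compounds added 10 min before NKH477 (200nM […]) forskolin-analogue stimulation, 30 min at room temperature, with Ro20-1724 present at 0.1 mM final.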
# [18] = target: D(2) dopamine receptor (Homo sapiens) (UniProt P14416); experiment: Dopamine D2 receptor (DRD2) small molecule antagonists, cell-based qHTS assay (AID 1963595; active means well fitted inhibition curve with a large enough effect in the signal ratio in the repeat runs, with a control signal flat; the % refers to the signal ratio)
# How it was run: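 HEK293 cells stably expressing DRD2 were preincubated with 0.1 mM Ro20-1724, then with compound for 10 min at room temperature. Cells were stimulated with 200 nM NKH477 plus 12 nM quinpirole for 30 min, and cAMP was read by HTRF.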
# [19] = target: Muscarinic acetylcholine receptor M1 (Homo sapiens) (UniProt P11229); experiment: Cholinergic receptor muscarinic 1 (CHRM1) small molecule antagonists, cell-based qHTS assay (AID 1963588); further: nearly all actives have a fitted effect of over 40% in size
# How it was run: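 CHRM1-CHO calcium-flux assay, antagonist mode. Cells were seeded 18 h, dye-loaded 1 h at 37 C and given compound for 5 min at RT, then acetylcholine was added at 50nM. FDSS fluorescence was read 3 min; 15 concentrations, three runs.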
# [20] = target: Beta-2 adrenergic receptor (Homo sapiens) (UniProt P07550); experiment: Adrenergic beta2 receptor (ADRB2) small molecule agonists, cell-based qHTS assay (AID 1963593);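 further: CHO cells stably overexpressing human ADRB2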
# How it was run: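 CHO cells stably over-expressing ADRB2 were plated overnight at 37C, then dosed with compounds plus a stimulation mix containing 100uM IBMX and 25uM Ro-20-1724 for 0.5hr at room temperature. cAMP was measured by HTRF competition, 1hr.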
Structure (SMILES),Potency [1],Potency [2],Potency [3],outcome [4],Potency [5],Potency [6],Potency [7],Potency [8],Potency [9],Potency [10],Potency [11],Potency [12],Potency [13],Potency [14],Potency [15],Potency [16],Potency [17],Potency [18],Potency [19],Potency [20]
CC[N+](CC)(CCNC(=O)C(=O)NCC[N+](CC)(CC)Cc1ccccc1Cl)Cc1ccccc1Cl,inactive,inactive,inactive,inactive,inactive,inactive,inactive,inactive,inactive,inactive,inactive,inactive,inactive,inactive,inactive,inactive,inactive,inactive,,
O=c1cc[nH]cc1,inactive,inactive,inactive,inactive,inactive,inactive,inactive,inactive,inactive,inactive,inactive,inactive,,inactive,inactive,inactive,,inactive,inactive,
CCOC(=O)c1c(N)sc2c1CCN(Cc1ccccc1)C2,inactive,inactive,inactive,inactive,inactive,15.8 µM (active),inactive,inactive,inactive,inactive,inactive,inactive,inactive,inactive,,inactive,inactive,inactive,inactive,inactive
O=C(c1ccc(F)cc1)C1CCN(CCn2c(=O)[nH]c3ccccc3c2=O)CC1,inactive,inactive,inactive,inactive,inactive,inactive,inactive,inactive,inactive,inactive,,inactive,inactive,,,inactive,inactive,inactive,inactive,inactive
CCC(=O)c1c(O)cc(O)cc1O,inactive,inactive,inactive,inactive,inactive,inactive,inactive,inactive,inactive,inactive,,inactive,inactive,inactive,inactive,inactive,inactive,inactive,inactive,inactive
CC(C)[N+](C)(C)CC(O)COc1cccc2ccccc12 (stereo not given),inactive,inactive,inactive,inactive,inactive,inactive,inactive,inactive,inactive,inactive,inactive,inactive,inactive,inactive,,15 µM (active),inactive,inactive,,
CCOC(=O)Cc1cccc2ccccc12,inactive,inactive,inactive,inactive,inactive,inactive,inactive,inactive,inactive,inactive,inactive,inactive,inactive,inactive,,inactive,,inactive,inactive,inactive
